Laboratory results from PubChem BioAssay (NCATS).
Inconclusive results are not listed. Activity calls are given as the source filed them. Calls follow the shape of the dose curve; as a rule, active = well fitted cell-killing curve with a large enough effect; inconclusive = small, poorly fitted or top-dose-only effect; inactive = flat fitted curve, though single readings scatter.

Experiment: qHTS of pediatric cancer cell lines to identify multiple opportunities for drug repurposing: Primary screen for TC32 cells (AID 1347089); also: nearly all actives have a fitted effect of over 60% in size
Settings: TC32 Ewing sarcoma viability, CellTiter-Glo luminescence, 48 h; series mostly up to 45.8 µM
How it was run: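 In the primary qHTS, MIPE compounds were tested at 11 concentrations (0.78 nM to 46 µM) and NPC compounds at 8 (0.59 nM to 46 µM) on TC32 cells for 48 h. CellTiter-Glo luminescence gave viability.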
Potency is read from the fitted curve at half-maximal effect.

Which Potency does the source give for `COc1ccc2c(c1OC)C(=O)OC2[C@H]1c2c(cc3c(c2OC)OCO3)CCN1C` (some centres not stated) here?
Its Potency is 1.04 µM (active).

For `CCCCCN=C(N)NN=Cc1c[nH]c2ccc(OC)cc12`, which Potency is on record?
Its Potency is 16.5 µM (active).

Which Potency does the source give for `NC(=O)Nc1cc(-c2ccc(CN3CCOCC3)cc2)sc1C(N)=O` here?
Its Potency is 0.523 µM (active).

With `CN(CC(=O)N(Cc1ccc(C2CCCCC2)cc1)c1ccc(C(=O)O)c(O)c1)S(=O)(=O)c1c(F)c(F)c(F)c(F)c1F` as the molecule, how does the Potency read?
The Potency was “inactive”.

Which Potency does the source give for `FC(F)(F)c1ccc(Nc2nc3ccc(Oc4ccnc(-c5ncc(C(F)(F)F)[nH]5)c4)cc3[nH]2)cc1` here?
The Potency was “inactive”.

For `Nc1ccc(C(=O)Nc2cccc(-c3nc(N4CCOCC4)c4oc5ncccc5c4n3)c2)cn1`, which Potency is on record?
The Potency was “inactive”.

For `CN(C)CC(=O)N1CCC(c2ccc(NC(=O)c3ncc(C#N)[nH]3)c(C3=CCCCC3)c2)CC1`, which Potency is on record?
Its Potency is “inactive”.

With `c1ccc(CNc2nc(NCc3ccccc3)c3ccccc3n2)cc1` as the molecule, how does the Potency read?
The Potency was “inactive”.

With `CCOC(=O)[C@@H](N)Cc1ccc(-c2cc(O[C@H](c3ccc(Cl)cc3-n3ccc(C)n3)C(F)(F)F)nc(N)n2)cc1` as the molecule, how does the Potency read?
Its Potency is “inactive”.

For `O=C(O)C=Cc1ccc(Cn2ccnc2)cc1`, which Potency is on record?
Its Potency is “inactive”.

For `C=CC[C@@H]1C=C(C)C[C@H](C)C[C@H](OC)[C@H]2O[C@@](O)(C(=O)C(=O)N3CCCC[C@H]3C(=O)O[C@H](C(C)=C[C@@H]3CC[C@H](O)[C@H](OC)C3)[C@@H](C)[C@@H](O)CC1=O)[C@@H](C)C[C@@H]2OC`, which Potency is on record?
The Potency was “inactive”.

For `COc1cc2c(cc1O)CCC1C2CC[C@@]2(C)C1CC[C@@H]2O` (some centres not stated), which Potency is on record?
The Potency was 18.6 µM (active).

Which Potency does the source give for `COc1cccc2c1C(=O)c1c(O)c3c(c(O)c1C2=O)C[C@@](O)(C(C)=O)C[C@H]3O[C@H]1C[C@H](N)[C@H](O)[C@H](C)O1` here?
The Potency was 0.234 µM (active).

With `O=C(C=Cc1ccc(CN(CCO)CCc2c[nH]c3ccccc23)cc1)NO` as the molecule, how does the Potency read?
Its Potency is 0.93 µM (active).

Which Potency does the source give for `COc1ccc(S(=O)(=O)Nc2cccnc2Nc2ccc(O)cc2)cc1` here?
The Potency was 8.29 µM (active).

For `C[C@H](NC(=O)C(C#N)=Cc1cccc(Br)n1)c1ccccc1`, which Potency is on record?
The Potency was “inactive”.

Experiment: qHTS of pediatric cancer cell lines to identify multiple opportunities for drug repurposing: Primary screen for DAOY cells (AID 1347090); also: nearly all actives have a fitted effect of over 55% in size
Settings: DAOY medulloblastoma viability, CellTiter-Glo luminescence, 48 h; series mostly up to 46 µM
How it was run: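 Cell viability, CellTiter-Glo luminescence; 500-1,000 cells/well, 8- or 11-point titration, 48 h compound exposure at 37 degrees C, 5% CO2. Controls: DMSO neutral, bortezomib 2.3 µM final as positive.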

Which Potency does the source give for `CCOC(=O)[C@H](CCc1ccccc1)N[C@@H](C)C(=O)N1[C@@H](C(=O)O)C[C@H]2CCC[C@@H]21` here?
The Potency was 14.8 µM (active).

For `COc1cc(N2CCC(C(N)=O)CC2)ccc1Nc1nc(N)c(Cl)c(Nc2ccccc2S(=O)(=O)C(C)C)n1`, which Potency is on record?
Its Potency is 0.187 µM (active).

Which Potency does the source give for `CC(C)NC[C@@H](C(=O)N1CCN(c2ncnc3c2[C@H](C)C[C@H]3O)CC1)c1ccc(Cl)cc1` here?
Its Potency is 5.9 µM (active).

With `CN1CCc2c(c3ccccc3n2Cc2ccc(C(=O)NO)cc2)C1` as the molecule, how does the Potency read?
Its Potency is 3.72 µM (active).

For `COc1cc2c(cc1OC)[C@@H]1C(=O)c3ccc4c(c3O[C@@H]1CO2)C=CC(C)(C)O4`, which Potency is on record?
Its Potency is 0.0743 µM (active).

For `NC(=O)N1CCC(CC(=O)N2CCC([C@H]3c4ncc(Br)cc4CCc4cc(Cl)cc(Br)c43)CC2)CC1`, which Potency is on record?
The Potency was 23.5 µM (active).

For `CS(=O)(=O)N1CCc2c(-c3cnc(N)nc3)nc(N3CCOCC3)nc21`, which Potency is on record?
Its Potency is 0.469 µM (active).

Which Potency does the source give for `C=CC[C@@H]1C=C(C)C[C@H](C)C[C@H](OC)[C@H]2O[C@@](O)(C(=O)C(=O)N3CCCC[C@H]3C(=O)O[C@H](C(C)=C[C@@H]3CC[C@H](O)[C@H](OC)C3)[C@@H](C)[C@@H](O)CC1=O)[C@@H](C)C[C@@H]2OC` here?
The Potency was “inactive”.

For `O=C(Nc1nnc(-c2ccco2)o1)c1cc(-c2ccccc2)nc2ccccc12`, which Potency is on record?
The Potency was 14.8 µM (active).

For `C=CCNC1=C2C[C@@H](C)C[C@H](OC)[C@@H](O)[C@@H](C)C=C(C)[C@H](OC(N)=O)[C@@H](OC)C=CC=C(C)C(=O)NC(=CC1=O)C2=O`, which Potency is on record?
Its Potency is 2.96 µM (active).

With `CC(C=CC1=C(C)CCCC1(C)C)=CC=CC(C)=CC(=O)Nc1ccc(O)cc1` as the molecule, how does the Potency read?
Its Potency is 42.9 µM (active).
